Data reported in PubChem BioAssay (NCATS).
Where “and” joins values, the source holds several entries; their conditions need not be identical. Identical values can stand only once. Records with an inconclusive call do not appear. Where a structure was tested more than once in an assay, its records may differ in their call. Calls of active or inactive are those of the source. Unless noted, the call rests on the fitted dose curve; in most records, active means well fitted curve in the direction sought with a large enough effect; inconclusive means small, poorly fitted or top-dose-only effect, or another doubt; inactive means no such curve, though single readings can be large; an effect the other way counts as inactive or inconclusive.

What was measured:
[1] = Cell Viability - BJ (AID 421; calls by dose curve;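 further: potency means the concentration at half of the fitted maximal effect; cells exposed to compound for 40 hours at 37 °C before readout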); settings: BJ fibroblast viability, qHTS
Summary of the method: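 Cytotoxicity in human BJ foreskin fibroblasts is scored as loss of cellular ATP after a 40-hour exposure, measured by luciferase luminescence. Controls are DMSO and 100 uM tamoxifen.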

[2] = Cell Viability - MRC5 (AID 434; calls by dose curve;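 further: potency means the concentration at half of the fitted maximal effect; cells exposed to compound for 40 hours at 37 °C; potency reflects cytotoxicity seen as loss of intracellular ATP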); settings: MRC5 lung fibroblast viability, qHTS
Summary of the method: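 AC50 values come from Hill-equation fits of intracellular ATP loss, measured by CellTiter-Glo luminescence. Normal lung fibroblasts (MRC5) had 40 hr compound treatment at 37 C, normalized between DMSO and 100 uM tamoxifen.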

[3] = Cell Viability - SK-N-SH (AID 435; calls by dose curve;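 further: potency means the concentration at half of the fitted maximal effect; compound exposure lasted 40 h at 37 °C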); settings: SK-N-SH neuroblastoma cell viability qHTS
Summary of the method: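 Luminescent ATP signal served as the viability read-out after 40 hours of compound treatment of human neuroblastoma SK-N-SH cells. Concentration-response data, scaled between DMSO and 100 uM tamoxifen, gave AC50 values by standard Hill modeling.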

[4] = Cell Viability - NIH 3T3 (AID 541); settings: NIH 3T3 cell viability, qHTS; activity change, negative = cytotoxicity: at 92.2 µM (top of the series); further: nearly all actives have a fitted effect of over 25% in size; further: potency means the concentration at half of the fitted maximal effect;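 on activity change, negative = cytotoxicity: plate controls were DMSO alone for no effect and tamoxifen positive control for full effect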
Summary of the method: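 Intracellular ATP (CellTiter-Glo luminescence, 20 min at room temperature) measured after 40 hr compound exposure at 37 °C of 1000 NIH 3T3 mouse fibroblasts/well in complete medium; AC50 derived by Hill-equation modelling of qHTS concentration-response curves.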

[5] = Cell Viability - Mesenchymal (AID 546); settings: mesenchymal cells viability, qHTS; activity change, negative = cytotoxicity: at 91.7 µM (top of the series);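 further: cells exposed to compound for 40 hours before reading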
Summary of the method: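 CellTiter-Glo luminescence (intracellular ATP, 20 min room temperature) after 40 hr compound exposure at 37 °C of 1000 glomerulus-derived human kidney mesenchymal cells/well; AC50 values obtained by fitting qHTS concentration-response data to the Hill equation.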

[6] = Cellular Toxicity (caspase-3) BJ (AID 658); settings: BJ fibroblasts, luminescence, normalized: DMSO 0%, staurosporine 100%; series mostly up to 91.7 µM
Summary of the method: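 Caspase-Glo 3/7 luminescence, read 1 hr after reagent at room temperature, in normal BJ fibroblasts exposed 16 hours at 37 °C. AC50 values from Hill-equation concentration-response, scaled between DMSO basal and 10 uM staurosporine as 100%.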

[7] = Cellular Toxicity (caspase-3) MRC-5 (AID 659); settings: MRC-5 cells, luminescence, normalized: DMSO 0%, 10 µM staurosporine 100%; series mostly up to 91.7 µM
Summary of the method: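 Luminescent Caspase-Glo 3/7 read-out (1 h, room temperature) after a 16 h, 37 °C compound exposure of MRC-5 lung fibroblasts at 1500 cells/well. Concentration-response AC50 from Hill equation; 0% DMSO, 100% 10 uM staurosporine.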

[8] = Cellular Toxicity (caspase-3) Mesangial (AID 660); settings: mesangial cells, normalized: DMSO 0%, 100 µM tamoxifen 100%; series mostly up to 91.7 µM;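 further: combined caspase 3 and 7 activity read by Caspase-Glo luminescence; cells exposed to compound for 16 h before the caspase read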
Summary of the method: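 Caspase 3/7 activation measured by Caspase-Glo 3/7 luminescence (20 min, room temperature) following 16 h exposure of mesangial cells (1000/well); AC50 from Hill-equation fit, normalized to DMSO and 100 uM tamoxifen.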

[9] = Cellular Toxicity (caspase-3) Hek293 (AID 664); settings: HEK293 caspase-3 activation, DMSO = 0%, 100 µM tamoxifen = 100%; series mostly up to 92.2 µM;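 further: cells exposed to compound for 16 h at 37 °C before readout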
Summary of the method: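 Concentration-response qHTS: caspase 3/7 activation measured by luminescent aminoluciferin substrate cleavage after 16 h compound exposure of Hek 293 cells. AC50 from Hill equation, with DMSO as basal and 100 uM tamoxifen as 100%.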

[10] = Cellular Toxicity (caspase-3) Renal Proximal Tubule (AID 667); settings: renal proximal tubule cells, primary cells freshly taken from rat, solvent-only wells 0%, staurosporine 100%; series mostly up to 91.7 µM;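 further: cells exposed to compound for 16 hours at 37 °C before detection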
Summary of the method: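 AC50 derived by standard Hill fit of concentration-response data, normalized between DMSO basal and 10 uM staurosporine as 100% stimulation. Cells: primary rat kidney proximal tubule, 16 h treatment at 37 °C.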

[11] = MultiTox-Fluor Cytotoxicity Assay - LYMP1-003 - Live Cells (AID 962); settings: LYMP1-003 lymphoblastoid cells, MultiTox-Fluor live-cell protease fluorescence; series mostly up to 92.2 µM;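 further: 0% = DMSO only and full loss = 92 µM tetraoctylammonium bromide; cytotoxic hits lower the live-cell protease signal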
Summary of the method: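 Live-cell protease activity (GF-AFC substrate, 405/510 nm, 60 min at room temperature) after 16 h, 37 C compound exposure of human lymphoblastoid LYMP1-003 cells; concentration-response fitted to the Hill equation for AC50.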

[12] = qHTS Assay for Identification of Small Molecule Inducers of Hypoxia Response (AID 2120; active means well fitted curve in the direction sought with a large enough effect in the signal ratio, with a control signal flat, not every such curve was filed as active; the % refers to the signal ratio; further: 0% is about no effect); settings: hypoxia response reporter cells, beta-lactamase ratio readout; series mostly up to 104 µM
Summary of the method: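 Reporter induction read as the CCF4 blue/green (460nm/530nm) emission ratio after 2.5 h dye loading at room temperature. ME-180 HRE-beta-lactamase cells received titrated compounds for 17 h at 37 degrees Celsius; AC50 values derived.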

[13] = target: Thyroid hormone receptor beta (Homo sapiens) (UniProt P10828); assay: qHTS assay for small molecule agonists of thyroid hormone receptor beta signaling (AID 588545; calls by dose curve); settings: TR-UAS-bla GripTite HEK 293, beta-lactamase ratio, agonist mode, 18 h, percent of T3 response, DMSO as zero; series mostly up to 76.7 µM
Thyroid hormone receptor beta (Homo sapiens), sequence (P10828 whole entry, looked up): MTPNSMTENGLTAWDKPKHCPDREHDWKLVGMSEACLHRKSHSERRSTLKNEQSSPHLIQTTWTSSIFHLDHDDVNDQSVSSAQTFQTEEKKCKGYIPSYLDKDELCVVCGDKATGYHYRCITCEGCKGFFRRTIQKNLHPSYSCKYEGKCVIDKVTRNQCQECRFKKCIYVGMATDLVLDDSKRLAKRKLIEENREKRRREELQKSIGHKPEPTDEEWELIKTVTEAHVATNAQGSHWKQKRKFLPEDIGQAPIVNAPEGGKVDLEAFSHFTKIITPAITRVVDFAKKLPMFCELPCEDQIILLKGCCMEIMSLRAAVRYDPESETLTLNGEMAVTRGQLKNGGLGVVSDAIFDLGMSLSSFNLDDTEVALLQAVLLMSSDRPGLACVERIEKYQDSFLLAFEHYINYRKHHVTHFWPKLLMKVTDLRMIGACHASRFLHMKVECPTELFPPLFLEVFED
Summary of the method: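 Agonist-mode beta-lactamase reporter assay, HEK 293 cells, 2% charcoal/dextran FBS; cells plated 4 hrs, compound 18 hrs at 37 C, CCF4 2 hrs RT. Normalized to 10 nM T3 (100%) and DMSO (0%); Hill fit gives EC50, efficacy.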

[14] = qHTS assay for small molecule antagonists of retinoid X receptor alpha signaling (AID 588546; active means well fitted inhibition curve with a large enough effect in the signal ratio, with a control signal flat, not every such curve was filed as active; the % refers to the signal ratio;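 further: cells stimulated with 9-cis-retinoic acid as agonist; on the % scale 0 is the no-effect control and ±100 the full control effect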); settings: HEK293T RXRa-UAS-bla, beta-lactamase ratio, antagonist mode; measured here: W530 green channel, cytotoxicity proxy
Summary of the method: (§1)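 Beta-lactamase reporter inhibition, read as CCF4 fluorescence ratio (ex 405, em 460/530 nm) after 2 h at RT. HEK293T UAS-bla cells, 2500/well, were stimulated with 9-cis-RA at 500 or 100 nM final alongside test compound for 18 h at 37 C.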

[15] = target: Retinoic acid receptor RXR-alpha (Homo sapiens) (UniProt P19793); assay: as above; settings: HEK293T RXRa-UAS-bla, beta-lactamase ratio, antagonist mode
Retinoic acid receptor RXR-alpha (Homo sapiens), sequence (P19793 whole entry, looked up): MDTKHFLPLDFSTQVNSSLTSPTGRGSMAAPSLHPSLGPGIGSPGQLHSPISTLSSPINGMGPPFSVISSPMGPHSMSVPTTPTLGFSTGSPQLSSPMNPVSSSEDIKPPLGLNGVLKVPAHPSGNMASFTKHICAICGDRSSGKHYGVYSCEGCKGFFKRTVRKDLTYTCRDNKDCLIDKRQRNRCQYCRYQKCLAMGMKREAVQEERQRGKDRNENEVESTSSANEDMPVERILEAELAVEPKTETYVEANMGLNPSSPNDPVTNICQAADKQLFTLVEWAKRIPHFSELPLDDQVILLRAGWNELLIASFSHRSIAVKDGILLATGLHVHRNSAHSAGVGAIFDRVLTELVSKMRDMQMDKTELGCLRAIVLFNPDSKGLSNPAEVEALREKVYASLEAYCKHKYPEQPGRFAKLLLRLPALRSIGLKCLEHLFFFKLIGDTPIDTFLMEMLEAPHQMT
Summary of the method: as §1

[16] = qHTS assay for environmental chemicals that activate the Aryl hydrocarbon Receptor (AhR) signaling pathway (AID 651777); settings: 1A2-DRE human hepatoma cells, luciferase, 24 h; activation: stronger effect = higher value; further: % of control where 0% means no effect; nearly all actives have a fitted effect of over 15% in size
Summary of the method: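 Human hepatoma 1A2-DRE cells, stably carrying a dioxin response element and CYP1A2 promoter driving luciferase, were exposed to compounds for 24 hr at 37 C and 5% CO2. Luciferase signal was then read after 30 min One-Glo at room temperature.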

[17] = target: Peroxisome proliferator-activated receptor alpha (Homo sapiens) (UniProt Q07869); assay: qHTS assay for small molecule agonists of the peroxisome proliferator-activated receptor alpha (PPARalpha) signaling pathway (AID 651778); settings: PathHunter PPARalpha complementation, chemiluminescence, 6 h; max response: stronger effect = higher value; further: % of control where 0% means no effect
Peroxisome proliferator-activated receptor alpha (Homo sapiens), sequence (Q07869 whole entry, looked up): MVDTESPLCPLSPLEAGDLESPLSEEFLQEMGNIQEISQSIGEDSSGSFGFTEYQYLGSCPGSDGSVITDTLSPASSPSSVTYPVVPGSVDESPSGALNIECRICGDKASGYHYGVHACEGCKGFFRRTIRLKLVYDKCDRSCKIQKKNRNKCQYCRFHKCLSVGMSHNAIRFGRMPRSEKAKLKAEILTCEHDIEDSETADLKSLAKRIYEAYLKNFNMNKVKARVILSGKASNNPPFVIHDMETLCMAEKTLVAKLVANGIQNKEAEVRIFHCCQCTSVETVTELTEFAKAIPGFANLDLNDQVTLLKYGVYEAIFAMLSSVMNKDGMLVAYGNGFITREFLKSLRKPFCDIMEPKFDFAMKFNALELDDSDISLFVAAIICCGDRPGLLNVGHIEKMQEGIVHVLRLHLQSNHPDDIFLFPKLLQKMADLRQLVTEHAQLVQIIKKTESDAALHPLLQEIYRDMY
Summary of the method: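 Chemiluminescence from complemented enzyme reported PPARalpha activation in cells after 6 hr of compound treatment at 37 C. The detection reagent was incubated for 60 min at room temperature, and compounds were scored as agonists.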

[18] = qHTS assay for small molecule agonists of the antioxidant response element (ARE) signaling pathway measured by Nrf2-dependant transcriptional activity (AID 720636; active means well fitted curve in the direction sought with a large enough effect in the repeat runs; an effect the other way counts as inactive or inconclusive; further: % of control where 0% means no effect); settings: ARE-luc HepG2, Nrf2 luciferase reporter, 16 h; series mostly up to 92.4 µM
Summary of the method: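 ARE-luc HepG2 cells carrying an Nrf2-responsive luciferase reporter were plated in medium with 1% dialyzed FBS, left 6 hr at 37 C to attach, then exposed to compound for 16 hr. Luciferase luminescence was read after ONE-Glo addition.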

[19] = qHTS assay for small molecule agonists of the antioxidant response element (ARE) signaling pathway measured by Nrf2-dependant transcriptional activity - cell viability counter screen (AID 720653; active means well fitted curve in the direction sought with a large enough effect in the repeat runs; an effect the other way counts as inactive or inconclusive; further: on the % scale 0 is the no-effect control and ±100 the full control effect); settings: ARE-bla HepG2 viability, CellTiter-Glo ATP luminescence, 16 h; max response: stronger effect = lower value
Summary of the method: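 Cytotoxicity counter screen: intracellular ATP quantified by CellTiter-Glo luminescence in the same ARE-bla HepG2 plates, after 16 h compound exposure and a 2 h beta-lactamase substrate step.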

[20] = qHTS assay for cell viability of HEK293 cells (AID 743288); settings: ATP luminescence (CellTiter-Glo), 18 h; max response: stronger effect = lower value; further: on the % scale 0 is the no-effect control and ±100 the full control effect; nearly all actives have a fitted effect of over 50% in size
Summary of the method: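 Viable-cell counts were inferred from luciferase-based ATP content in HEK293 cells seeded at 2,000/well, pre-incubated ≥5 h, then dosed with DMSO-solubilised compounds for 18 h at 37 C.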

CCCCC(CC)CN (stereo not given)
-4.73% and -4.29%: max response [14]
12.6 µM (active) and inactive: Potency [4]
inactive: Potency [1] > 92 µM | Potency [2] > 92 µM | Potency [3] > 92 µM | activity change, negative = cytotoxicity [5] -2.68% and 2.84% | outcome [6] | outcome [7] | outcome [8] | outcome [9] | outcome [10] | Potency [11] | outcome [12] | outcome [13] | max response [15] 27.8% and 7.94% | activation [16] 0.546% and 3.21% | max response [17] -4.52% and -4.66% | Potency [18] | max response [19] -5.16% and -12.4% | max response [20] 2.8% and -10%

CCO
inactive: Potency [1] > 92 µM | Potency [2] > 92 µM | Potency [3] > 92 µM | Potency [4] | activity change, negative = cytotoxicity [5] -1.16% | outcome [6] | outcome [7] | outcome [8] | outcome [9] | outcome [10] | Potency [11] | outcome [12] | outcome [13] | max response [15] -6.86% | activation [16] -1.26% | max response [17] -0.991% | Potency [18] | max response [19] 7% | max response [20] 8.81%
-7.92%: max response [14]

O=C(O)c1ccc(O)cc1O
-5.6%: max response [14]
inactive: Potency [1] > 92 µM | Potency [2] > 92 µM | Potency [3] > 92 µM | Potency [4] | activity change, negative = cytotoxicity [5] 5.57% and 9.36% | outcome [6] | outcome [7] | outcome [8] | outcome [9] | outcome [10] | Potency [11] | outcome [12] | outcome [13] | max response [15] 1.87% | activation [16] 0.974% and 0.552% | max response [17] -2.85% and -4.3% | Potency [18] | max response [19] 4.94% and 4% | max response [20] -11.1% and 9.9%

Cc1ccc(N)c([N+](=O)[O-])c1
-10.8% and -10%: max response [14]
inactive: Potency [1] > 92 µM | Potency [2] > 92 µM | Potency [3] > 92 µM | Potency [4] | activity change, negative = cytotoxicity [5] 5.43% | outcome [6] | outcome [7] | outcome [8] | outcome [9] | outcome [10] | Potency [11] | outcome [12] | outcome [13] | max response [15] -0.0872% and -10.2% | activation [16] 2.83% and 1.74% | max response [17] -6.83% and -1.01% | Potency [18] | max response [19] -14.8% and -1.11% | max response [20] -10.6% and -7.86%

COc1c2ccoc2cc2oc(=O)ccc12
inactive: Potency [1] > 92 µM | Potency [2] > 92 µM | Potency [3] > 92 µM | Potency [4] | activity change, negative = cytotoxicity [5] -14.2% | outcome [6] | outcome [7] | outcome [8] | outcome [9] | outcome [10] | Potency [11] | outcome [12] | outcome [13] | max response [15] 23.4% | activation [16] 1.47% | max response [17] -2.53% | Potency [18] | max response [19] 3.31% | max response [20] -2.26%
-1.57%: max response [14]

Cc1ccc([N+](=O)[O-])c(C)c1
inactive: Potency [1] > 92 µM | Potency [2] > 92 µM | Potency [3] > 92 µM | Potency [4] | activity change, negative = cytotoxicity [5] 1.9% | outcome [6] | outcome [7] | outcome [8] | outcome [9] | outcome [10] | Potency [11] | outcome [12] | outcome [13] | max response [15] -1.42% and 0.976% | activation [16] -0.465% and 2.75% | max response [17] -4.28% and -0.811% | Potency [18] | max response [19] -3.32% and -3.26% | max response [20] 0.892% and -5.18%
-2.42% and -7.16%: max response [14]

Clc1cc(Cl)c(Cl)cc1Cl
inactive: Potency [1] > 92 µM | Potency [2] > 92 µM | Potency [3] > 92 µM | Potency [4] | activity change, negative = cytotoxicity [5] 9.51% | outcome [6] | outcome [7] | outcome [8] | outcome [9] | outcome [10] | Potency [11] | outcome [12] | outcome [13] | max response [15] 6.25% and -33.5% | activation [16] -0.0961% and 4.29% | max response [17] -0.154% and -0.267% | Potency [18] | max response [19] 2.91% and 4.61% | max response [20] 3.48% and -4.31%
-13.2% and -12.3%: max response [14]

Clc1cc(Cl)c(Cl)c(Cl)c1Cl
inactive: Potency [1] > 92 µM | Potency [2] > 92 µM | Potency [3] > 92 µM | Potency [4] | activity change, negative = cytotoxicity [5] -0.0158% | outcome [6] | outcome [7] | outcome [8] | outcome [9] | outcome [10] | Potency [11] | outcome [12] | outcome [13] | max response [15] -0.48% and -22.2% | activation [16] 0.277% and 2.12% | max response [17] -5.3% and -0.232% | Potency [18] | max response [19] -0.0319% and -1.01% | max response [20] -16.4% and -15.3%
-5.69% and -1.37%: max response [14]
